Screen size: about 69,000 compounds; about 8,600 (12%) showed an effect of 50% or more. Shown is part of a subset that was picked to be rich in strong results.
test system: Plasmodium berghei; experiment: Screen against P. berghei liver stage (PbLuc), transformed with Luciferase, at 10uM; type: functional, HepG2; details: tested at 10 uM

| Structure (SMILES) | INHIBITION [%] |
| --- | --- |
| Cc1cc(NCCNS(=O)(=O)c2cccc(Cl)c2)nc(C)n1 | 24.7 |
| CCc1nnc(Sc2nn3cc(C)nc3s2)n1C | -9.8 |
| Cc1cc(-c2cnc(NC3CC3)nc2-c2ccoc2C)on1 | 58.1 |
| CNC(=O)N1CC[C@@H]2CN(Cc3cccc(OC)c3)S(=O)(=O)[C@@H]2CC1 | 63.8 |
| COc1cccc2c1ccn2CCNC(=O)CCNc1ncccn1 | 38.5 |
| Cc1ccc(C(=O)N2CC(C(N)=O)O[C@H](C)C2)c(F)c1 (some centres not stated) | -110 |
| Clc1ccc(CNc2ccc(Cl)cn2)cc1 | -151 |
| O=c1cc(Cn2ccnc2)nc2n1CCCN(Cc1cccs1)C2 | 53.4 |
| Cc1cnn(CC(C)Nc2nc3ccccc3o2)c1 (configuration not stated) | 21.8 |
| CN(C)CCCNC(=O)c1nnsc1-c1ccccc1 | 15.9 |
| O=C(CC1CC1)N[C@@H]1CN(C(=O)c2ccoc2)C[C@@H]2CCCO[C@@H]21 | 71.1 |
| CNCC(=O)N1CCCCC1c1nccc(C)n1 (configuration not stated) | 18.3 |
| Cn1c(=O)c2cc(C(=O)NCCOc3ccccc3)ccc2n(C)c1=O | 33.7 |
| CSC(C)(C)CNC(=O)NC1CCC1 | 34.6 |
| Cc1nc(NC(=O)c2c(-n3cnnn3)sc3c2CCC3)sc1C | 93.7 |
| c1cnc(N2CCC3(CCCN(CC4CCCCC4)C3)C2)cn1 (configuration not stated) | 63 |
| CCCC(=O)N1CCCC1(C)c1nc(C)no1 (configuration not stated) | -3.97 |
| C[C@]1(O)CN(Cc2ncccc2F)CC[C@@H]1Oc1cccc(F)c1 | 50.1 |
| Cn1ccnc1CN1CCN2C[C@H](Oc3cccc(F)c3)C[C@H]2C1 | 38.5 |
| Cc1ccc(C(NC(=O)Cc2nc3ncccn3n2)C2CC2)cc1 (configuration not stated) | 53.4 |
| Cc1nccc(C2CCCN(C(=O)c3cncnc3)C2)n1 (configuration not stated) | -38.3 |
| O=C(NCCc1c[nH]cn1)c1ccc2c(c1)C(=O)N(C1CC1)C2=O | -36.3 |

| Structure (SMILES) | INHIBITION [%] |
| --- | --- |
| COc1ccc(C(=O)NC(CC(=O)O)c2cccs2)c(OC)c1 (configuration not stated) | -5.25 |
| Cc1nc(NS(=O)(=O)c2cccc(F)c2C)no1 | 74.5 |
| NC(=O)CN(Cc1ncc(-c2ccc(F)cc2)o1)C1CCCC1 | -13.6 |
| O=C1CC2(CCCCN2C(=O)c2ccccc2)CN1CC1CC1 (configuration not stated) | 29.7 |
| O=C(C[S+]([O-])Cc1ccc(F)cc1Cl)NC1CCCC1 (configuration not stated) | 66.7 |
| CC(C)(C)c1coc([C@@H]2COCCN2Cc2ccccn2)n1 | -37.4 |
| CC(C)(O)CN1CCN(C(=O)c2sccc2C#N)CC1 | 54.4 |
| Cc1noc(C(C)N2CCc3[nH]c4ccc(Cl)cc4c3C2)n1 (configuration not stated) | 28.7 |
| CCc1nccn1C1CCCN(C(=O)c2cnn(C)c2C2CC2)C1 (configuration not stated) | 44.8 |
| Cc1cc2ccccc2n1CC(=O)Nc1ccnn1CC1CCOC1 (configuration not stated) | 40.7 |
| COc1ccc(C(=O)N2Cc3c(Cn4ccnc4)nn(C)c3C2)cc1 | 32.4 |
| Cc1cc(NC(C)Cc2cccnc2)n2nccc2n1 (configuration not stated) | 23 |
| Cc1nc(CN2CCCC2c2c(C)nn(C)c2Cl)oc1C (configuration not stated) | 18.2 |
| COc1ncccc1C(=O)N1CC[C@H]2C[C@@H](C)O[C@@H]2C1 | -40.3 |
| CC(NC(=O)CSCC#N)c1ccccc1 (configuration not stated) | 55.5 |
| c1ccc(-c2cc(CNCCN3CCCC3)c3nnnn3c2)cc1 | -5.71 |
| COc1ccc(CNCc2ccnc(N3CCCC3)c2)c(OC)c1 | 41.45 |
| Fc1ccccc1C1(CNC2CCOC3(CCOCC3)C2)CCCC1 (configuration not stated) | 14.4 |
| CC(C)c1nn(C)c(N(C)C)c1CNCC(O)COc1ccccc1 (configuration not stated) | -37.2 |
| CC(=O)N[C@@H]1CN(C2CCN(c3ccccc3F)CC2)C[C@H]1C(C)C | 14.8 |
| Cc1ncsc1CN1C[C@H](C(=O)N2CCCO2)[C@@H]2CCO[C@@H]2C1 | 25.1 |
| O=C(CNc1ccc(OC2CCOC2)cc1)NCc1cccs1 (configuration not stated) | 59.8 |

| Structure (SMILES) | INHIBITION [%] |
| --- | --- |
| N#Cc1cccc(OCCN2CCC(C(=O)N3CCOCC3)CC2)c1 | 55.4 |
| Cc1ccc2c(cnn2CCC(=O)NCc2csc(C)n2)c1 | 23.6 |
| NC(=O)c1ccc(CN2CCCC(N3CCCC3)C2)cc1 (configuration not stated) | -3.95 |
| COCC(c1cccc(C(F)(F)F)c1)N(C)C(=O)c1cc(C)no1 (configuration not stated) | -16.4 |
| CC(=O)N1CCc2ccccc2C1CC(=O)NCc1nnc(C)o1 (configuration not stated) | 61.2 |
| C(=C\c1ccc(CN2CCCC2)cn1)/c1ccccc1 | 84.2 |
| Cc1ccc(C(CCNCCCN(C)C)C2CCOC(C)(C)C2)cc1 (configuration not stated) | 32.3 |
| CCS(=O)(=O)N1CCC(c2nc3ccc(-c4ccccc4)cn3n2)CC1 | 31.8 |
| O=C(c1ccc2sccc2c1)N1CCC(C(=O)O)(n2cccn2)CC1 | -16.6 |
| N#Cc1ccccc1N1CCCN(C(=O)CCc2cccs2)CC1 | -29.1 |
| Cc1cc(C)cc(C(=O)NCc2ncnn2C)c1 | 57.2 |
| Cc1c(C(=O)N2CCOCC2)nnn1-c1ccc2ncccc2c1 | -29.7 |
| Cn1cc(CNC2CCc3c(ccc(=O)n3C)C2)cn1 (configuration not stated) | 18.6 |
| COc1ccc(OCCN(C)Cc2nc3c(cnn3C)c(=O)[nH]2)cc1 | 38.8 |
| O=C1CN(Cc2cn(CC3CCN(C4CCSCC4)CC3)nn2)CCN1 | 32.2 |
| CS(=O)(=O)CCn1ccc(NC(=O)Cc2ccccc2F)n1 | 21.2 |
| CC(C)Nc1ccc2nc(C3CCN(C(C)C)CC3)nn2c1 | -7.35 |
| O=C(Cc1ccccc1F)N1CCC[C@@H]1Cn1c(=O)oc2ccccc21 | -12 |
| Cc1c(S(=O)(=O)N2CCCCC2c2nnc(-c3cccs3)o2)cnn1C (configuration not stated) | -11.28 |
| CCCOc1ccccc1NCC(=O)Nc1ccc(CC)cc1 | 15 |
| Cc1nccn1-c1ccc(=O)n(CCNC(=O)c2c(F)cccc2Cl)n1 | 6.67 |
| CCCC(C)NCc1cccnc1N1CCN(c2ccccn2)CC1 (configuration not stated) | 50.7 |

| Structure (SMILES) | INHIBITION [%] |
| --- | --- |
| C=Cn1ncc(CN2C[C@@H]3C[C@@H](O)CN3C[C@@H]2Cc2ccccc2)c1C | 42.6 |
| Nc1nccnc1C(=O)NC1CCCN(Cc2c(F)cccc2F)C1 (configuration not stated) | 21.8 |
| Cc1cnn(CCNCc2csc(-c3ccccc3)n2)c1 | 34.75 |
| CSCCC(=O)N1CCCN(Cc2cnn(C(C)C)c2)CC1 | 4.71 |
| CC(=O)OCc1ccc(CN2CCCCCC2c2cc(C)no2)o1 (configuration not stated) | 18.3 |
| Cc1cc(NCCCOC(C)C)c2nncn2n1 | 13.4 |
| COCC1COCCC12CCN(Cc1cccs1)CC2 (configuration not stated) | 23.6 |
| CNC(=O)c1ccnc(CC2COc3c(cccc3OC)C2)c1 (configuration not stated) | -9.54 |
| O=C(c1ccc(NC2CC2)nc1)N1CCCC(n2ccnc2)C1 (configuration not stated) | 31.32 |
| O=S1(=O)CCC(S(=O)(=O)c2cccc(S(=O)(=O)N3CCCC3)c2)C1 (configuration not stated) | 36.3 |
| CCCC(=O)Nc1cc(C(=O)NC(C)Cc2ccncc2)ccc1C (configuration not stated) | 57.5 |
| CC(=O)NCC[C@H]1CC(C)(C)Oc2ccccc21 | 18.9 |
| Cc1ccc(S(=O)(=O)Nc2ccc(-n3cccc3C(=O)O)c(C)c2)s1 | -3.16 |
| CC(=O)N(Cc1noc(C)n1)C1CCN(CC2(O)CCCCC2)C1 (configuration not stated) | 33.7 |
| COc1cc(C(=O)O)ccc1OCC(=O)NCCc1ccccc1 | 37.4 |
| CSCC(=O)N1C[C@@H](C)[C@](O)(C(C)C)C1 | 5.23 |
| CCN(CC)CC1CCN(Cc2ccn(C)c(=O)c2)CC1 | -18 |
| CCCNC(=O)C1(Cc2cc(-c3ccccc3)no2)CCN(C(C)=O)C1 (configuration not stated) | -3.94 |
| CS(=O)(=O)N1CCCn2nc(CNc3cc(C#N)ccn3)cc2C1 | 23 |
| Cc1oc(C(=O)O)cc1S(=O)(=O)Nc1ccc(Br)cc1Cl | -18.8 |
| CC1CCN(C(CNC(=O)CCn2cccn2)c2cccs2)CC1 (configuration not stated) | 40.7 |
| O=C1C[C@@H]2CC[C@H](CN1)N2c1cc(-c2ccccc2F)nc2ccnn12 | -7.53 |

| Structure (SMILES) | INHIBITION [%] |
| --- | --- |
| C=Cn1ncc(CN2C[C@@H]3CCCN3C[C@@H]2CCSC)c1C | 30.8 |
| COc1ccc(C(=O)N2CCC(Oc3cccc(C)c3)(C(=O)O)CC2)o1 | 40.2 |
| COCCc1noc(CN2CCCC2c2c(C)nn(C)c2OC)n1 (configuration not stated) | 17.4 |
| CC(C)CNC(=O)CNC(=O)Nc1cccc(Cl)c1-n1cccn1 | -29.2 |
| COCCO[C@@H]1CCN(C(=O)c2ccc(C)o2)[C@@H]1Cc1cccnc1 | 2.3 |
| Cc1cc(N2CCCC(c3nncn3C3CC3)C2)ncn1 (configuration not stated) | 53.5 |
| c1ccc(OCCNC2CCN(c3ncccn3)CC2)cc1 | -32.6 |
| CCNC(=O)NCCc1csc(N2CCCC2)n1 | 39.7 |
| Cc1ccc(CNc2ccccc2SCCC(N)=O)s1 | 39.7 |
| CC(C)[C@H]1CN(Cc2nccn2C)C[C@@H]1NC(=O)COCC(N)=O | 44.9 |
| CC(C)c1nc(C2CCCN2C(=O)c2ccc(C#N)cn2)no1 (configuration not stated) | 22.9 |
| O=S(=O)(N1CCCCCC1)N1CCc2sccc2C1 | 20.8 |
| COC(=O)c1ccc(OC)c(Cn2cc(N)cn2)c1 | 18.9 |
| Cc1ccsc1[C@@H]1CCN(C(=O)c2ccc(-c3cc[nH]n3)cc2)C[C@H]1O | 16.1 |
| COc1ccc2c(c1)CCCN2Cc1nc(C)c(C)o1 | 19.8 |
| CCc1cccc2cc(CN)c(=O)[nH]c12 | 10.365 |
| CCN1CCc2cc(-c3cncn3CC(=O)NC(C)(C)C)ccc21 | 6.32 |
| CN(CC(N)=O)C(=O)C1Cc2cc(Cl)ccc2O1 (configuration not stated) | -5.64 |
| Cc1cc(CN2CCc3nc(-c4ccncc4)nc(O)c3CC2)c(C)s1 | 83.3 |

Source: ChEMBL document CHEMBL4513216, “Probing the Open Global Health Chemical Diversity Library for Multistage-Active Starting Points for Next-Generation Antimalarials” (ACS Infect Dis, 2020)
